Experimental data: PubChem BioAssay
The source made the active and inactive calls.

Columns and labels:
[1] = optical density shifts of acrAB sulA E. coli – strain DRC41, OD650, 48 h, E. coli filamentation inducer project, primary screen (AID 1152); settings: higher = more signal, called active from +8 up or from −8 down;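 also: E. coli MC1000 strain DRC41 lacking acrAB efflux pump and sulA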
[2] = probe aLefty1 binding on compound microarray – biochemical, small-molecule microarray, 635/667 nm fluorescence, primary screen (AID 1153); settings: higher = more signal;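 also: score merges spot fluorescence with signal-to-noise ratio from the scanned slide images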
[3] = plasmodial surface anion channel blockers, osmotic lysis – cell-based, P. falciparum Indochina, OD700, 1 h, primary screen (AID 1154); settings: P. falciparum Indochina infected RBC osmotic lysis, higher = more signal, called active from +8 up or from −8 down
[4] = plasmodial surface anion channel blockers, osmotic lysis – cell-based, P. falciparum Indochina, OD700, 2 h, primary screen (AID 1155);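 also: lysis reports solute entry through the parasite surface anion channel PSAC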; settings: P. falciparum Indochina infected erythrocytes, higher = more signal, called active from +8 up or from −8 down
[5] = changes in parasitized red cell lysis, either direction – P. falciparum Indochina, OD700, 3 h, PSAC antagonist project, primary screen (AID 1156); settings: P. falciparum-infected erythrocytes, osmotic lysis, higher = more signal, called active from +8 up or from −8 down
[6] = plasmodial surface anion channel blockers, osmotic lysis – cell-based, P. falciparum Indochina, OD700, 18 h, primary screen (AID 1157); settings: P. falciparum Indochina infected erythrocytes, osmotic lysis OD700, 18 h; higher = more signal, called active from +8 up or from −8 down
[7] = S6 kinase pathway phospho-S6 level changes – cell-based, A549, cytoblot, luminescence, serum-stimulated, primary screen (AID 1158); settings: 5 h, higher = more signal;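 also: serum-stimulated A549 lung adenocarcinoma cells; signal is phosphorylated S6 detected by cytoblot immunostaining with HRP secondary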
[8] = target: NADPH oxidase 2 (Homo sapiens) (UniProt P04839); experiment: compounds shifting NOX2 Amplex Red fluorescence – cell-based, HEK293-NOX2, PMA-stimulated, NOX inhibitor project, primary screen (AID 1159); settings: 45 min, higher = more signal, called active from +8 up or from −8 down; also: test concentration not given here
Sequence of NADPH oxidase 2 (Homo sapiens) (P04839 whole entry, looked up): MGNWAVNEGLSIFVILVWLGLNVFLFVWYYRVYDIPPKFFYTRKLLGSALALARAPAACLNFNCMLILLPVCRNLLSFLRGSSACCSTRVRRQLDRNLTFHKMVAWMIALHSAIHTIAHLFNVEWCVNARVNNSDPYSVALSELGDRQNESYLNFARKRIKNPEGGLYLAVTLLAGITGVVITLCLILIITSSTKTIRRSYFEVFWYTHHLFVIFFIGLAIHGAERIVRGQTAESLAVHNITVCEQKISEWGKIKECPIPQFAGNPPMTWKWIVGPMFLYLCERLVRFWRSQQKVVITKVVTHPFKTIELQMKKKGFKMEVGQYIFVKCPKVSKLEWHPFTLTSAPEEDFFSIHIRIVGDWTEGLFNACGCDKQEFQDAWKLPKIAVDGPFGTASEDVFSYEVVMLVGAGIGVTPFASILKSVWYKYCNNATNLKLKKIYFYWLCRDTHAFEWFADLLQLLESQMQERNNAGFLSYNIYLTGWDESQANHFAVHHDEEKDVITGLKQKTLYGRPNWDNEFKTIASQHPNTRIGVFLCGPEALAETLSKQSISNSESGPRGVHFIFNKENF

[9] = target: NADPH oxidase 4 (Homo sapiens) (UniProt Q9NPH5); experiment: compounds shifting NOX4 Amplex Red fluorescence – cell-based, HEK293-NOX4, tetracycline-induced, NOX inhibitor project, primary screen (AID 1160); settings: HEK293-NOX4, Amplex Red H2O2 fluorescence, 45 min; higher = more signal, called active from +8 up or from −8 down
Sequence of NADPH oxidase 4 (Homo sapiens) (Q9NPH5 whole entry, looked up): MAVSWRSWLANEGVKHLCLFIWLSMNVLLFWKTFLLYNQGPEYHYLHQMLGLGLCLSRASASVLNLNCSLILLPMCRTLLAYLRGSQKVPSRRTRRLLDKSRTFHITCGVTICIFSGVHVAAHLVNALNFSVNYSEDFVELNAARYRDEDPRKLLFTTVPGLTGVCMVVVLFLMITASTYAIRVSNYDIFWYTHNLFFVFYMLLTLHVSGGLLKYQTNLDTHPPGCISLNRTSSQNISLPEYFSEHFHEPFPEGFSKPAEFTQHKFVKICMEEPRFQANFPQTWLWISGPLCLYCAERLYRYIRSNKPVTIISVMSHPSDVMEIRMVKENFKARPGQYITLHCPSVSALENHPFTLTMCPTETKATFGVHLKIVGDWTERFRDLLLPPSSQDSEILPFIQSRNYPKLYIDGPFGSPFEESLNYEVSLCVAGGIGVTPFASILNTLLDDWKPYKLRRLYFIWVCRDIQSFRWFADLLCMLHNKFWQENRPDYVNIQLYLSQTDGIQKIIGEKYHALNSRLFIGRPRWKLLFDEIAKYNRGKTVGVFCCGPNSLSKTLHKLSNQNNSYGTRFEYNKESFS

[10] = target: NADPH oxidase 5 (Homo sapiens) (UniProt Q96PH1); experiment: compounds shifting NOX5 Amplex Red fluorescence – cell-based, HEK293-NOX5, NOX inhibitor project, primary screen (AID 1161); settings: HEK293-NOX5, ionomycin, 45 min, higher = more signal
Sequence of NADPH oxidase 5 (Homo sapiens) (Q96PH1 whole entry, looked up): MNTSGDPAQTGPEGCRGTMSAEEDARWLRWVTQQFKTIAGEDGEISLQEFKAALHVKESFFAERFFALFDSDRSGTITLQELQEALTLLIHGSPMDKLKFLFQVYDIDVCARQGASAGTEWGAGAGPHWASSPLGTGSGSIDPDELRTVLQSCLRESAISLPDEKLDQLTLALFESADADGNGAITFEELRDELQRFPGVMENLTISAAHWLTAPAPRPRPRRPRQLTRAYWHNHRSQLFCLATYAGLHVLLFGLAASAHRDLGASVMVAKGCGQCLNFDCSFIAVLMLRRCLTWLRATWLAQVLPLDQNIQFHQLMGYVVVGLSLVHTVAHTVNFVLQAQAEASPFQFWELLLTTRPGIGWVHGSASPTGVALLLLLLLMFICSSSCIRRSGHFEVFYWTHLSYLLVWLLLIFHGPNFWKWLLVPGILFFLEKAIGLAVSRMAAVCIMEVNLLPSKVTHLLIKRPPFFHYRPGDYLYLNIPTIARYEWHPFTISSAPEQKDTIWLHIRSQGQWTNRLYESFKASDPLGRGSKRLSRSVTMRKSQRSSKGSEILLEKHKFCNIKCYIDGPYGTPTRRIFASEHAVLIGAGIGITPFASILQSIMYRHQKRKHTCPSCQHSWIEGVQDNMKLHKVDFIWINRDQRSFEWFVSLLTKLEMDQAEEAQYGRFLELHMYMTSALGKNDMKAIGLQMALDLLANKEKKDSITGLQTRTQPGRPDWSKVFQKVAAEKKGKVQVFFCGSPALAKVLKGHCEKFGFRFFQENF

| Compound | z-score [1] | composite z-score [2] | z-score [3] | z-score [4] | z-score [5] | z-score [6] | z-score [7] | z-score [8] | z-score [9] | z-score [10] |
| --- | --- | --- | --- | --- | --- | --- | --- | --- | --- | --- |
| Cc1ccc(S[C@]2(C(=O)NCc3ccccc3)CC(=O)N(Cc3ccccc3C(F)(F)F)[C@@H]2c2ccc(CO)cc2I)cc1 | 0.852 (inactive) | 0.056 | 5.8 (inactive) | 0.943 (inactive) | 0.836 (inactive) | 0.279 (inactive) | 0.316 | 0.708 (inactive) | -1.5 (inactive) | 1.11 |
| COc1cc(Cc2cc3c(c(CCc4ccccc4)n2)[Si](C(C)C)(C(C)C)O[C@H]3c2ccccc2)cc(OC)c1OC | -1.77 (inactive) | 0.101 | -0.436 (inactive) | 0.356 (inactive) | -3.89 (inactive) | 0.0416 (inactive) | -0.557 | 1.25 (inactive) | -2.98 (inactive) | -3.87 |
| COc1ccc(NN2C(C(O)c3ccc(F)cc3)C=CC3C(=O)N(C4CCCCC4)C(=O)C32)cc1 (stereo not given) | -1.24 (inactive) | 0.0561 | 5.76 (inactive) | 1.42 (inactive) | 0.37 (inactive) | 0.856 (inactive) | -0.54 | -1.73 (inactive) | -3.25 (inactive) | -1.23 |
| COC(=O)[C@@]1(Cc2ccc(OC)cc2)[C@H]2c3cc(C(=O)N(C)C)n(Cc4c(CO)[nH]cc(C)c4=O)c3C[C@H]2CN1C(=O)c1ccccc1 | -2.08 (inactive) | 0.318 | 2.77 (inactive) | 0.814 (inactive) | 0.072 (inactive) | 0.643 (inactive) | -0.507 | -0.0394 (inactive) | -0.719 (inactive) | -0.777 |
| C=C(C(=O)CC[C@@H](OC(=O)c1ccccc1-c1ccccc1C(=O)O)c1cccc(OCCO)c1)C(C)C | 0.272 (inactive) | 0.262 | 4.83 (inactive) | 0.407 (inactive) | 0.51 (inactive) | 0.233 (inactive) | -0.205 | 3.11 (inactive) | 1.06 (inactive) | -0.442 |
| O=C1OCC=C[C@H]2OC34C=CCN(Cn5nnc6ccccc65)C(=O)[C@H]3N(CCO)C(=O)[C@@H]4[C@@H]12 (stereo not given in full) | -0.683 (inactive) | -0.101 | 0.813 (inactive) | 0.531 (inactive) | 0.268 (inactive) | 0.55 (inactive) | -0.376 | 1.17 (inactive) | 0.99 (inactive) | 1.38 |
| CCCCCCCCCCC(O)C1C=CC2C(=O)N(C)C(=O)C2N1Nc1ccccc1 (stereo not given) | -2.27 (inactive) | -0.206 | 8.71 (active) | 3.03 (inactive) | 0.156 (inactive) | 2.84 (inactive) | -1.28 | -0.433 (inactive) | -4.22 (inactive) | -1.7 |
| CC(C)[Si](C#Cc1ccccc1)(O[C@H](c1ccccc1)c1cn(Cc2ccccc2)nn1)C(C)C | 1.57 (inactive) | -0.275 | 1.66 (inactive) | 1.53 (inactive) | -1.39 (inactive) | 0.554 (inactive) | 0.0866 | 0.789 (inactive) | -1.18 (inactive) | -2.98 |
| O=C1C2C=CC(C(O)C3CC=CCC3)N(Nc3ccc([N+](=O)[O-])cc3)C2C(=O)N1c1ccccc1 (stereo not given) | -0.852 (inactive) | 0.908 | 24.8 (active) | 5.02 (inactive) | 4 (inactive) | 1.2 (inactive) | -0.837 | -1.03 (inactive) | -3.02 (inactive) | -3.26 |
| C=CCOC(=O)[C@@H]1[C@H]2C(=O)O[C@H](c3ccccc3)[C@H](c3ccccc3)N2[C@H](c2ccc(OCCOC(=O)[C@@H]3C[C@@H]4C(=O)N[C@@H](CC(C)C)C(=O)N4[C@@H]3c3ccc(O)cc3)cc2)[C@@]12C(=O)Nc1ccc(I)cc12 | 0.928 (inactive) | 1.58 | 1.5 (inactive) | 0.9 (inactive) | 4.25 (inactive) | 0.718 (inactive) | 0.0764 | 0.485 (inactive) | 0.64 (inactive) | 0.839 |
| CCCCN1CC=CC23O[C@@H]4/C=C\CCCOC(=O)C4[C@H]2C(=O)N(CCCCCCO)[C@@H]3C1=O (stereo not given in full) | 2.36 (inactive) | 0.0927 | 1.81 (inactive) | -0.88 (inactive) | -0.75 (inactive) | -0.945 (inactive) | 3.08 | 0.873 (inactive) | 0.0146 (inactive) | 1.84 |
| COC(=O)c1ccc(OC)c(/C=C\CC(OC(=O)c2ccncc2)c2ccccc2)c1 (stereo not given) | 2.32 (inactive) | -0.206 | 20.4 (active) | 3.1 (inactive) | 0.543 (inactive) | -1.02 (inactive) | 1.93 | -0.552 (inactive) | 0.529 (inactive) | -0.408 |
| C=CCOC(=O)[C@H]1[C@@H]2C(=O)O[C@@H](c3ccccc3)[C@@H](c3ccccc3)N2[C@@H](c2ccc(OCCOC(=O)[C@H]3C[C@H]4C(=O)NCC(=O)N4[C@H]3c3cccc(OCCO)c3)cc2)[C@]12C(=O)Nc1ccc(I)cc12 | 0.0133 (inactive) | 1.31 | 5.17 (inactive) | 2.48 (inactive) | 0.939 (inactive) | 1.58 (inactive) | 0.58 | 1.71 (inactive) | 0.956 (inactive) | 1.4 |
| Cc1ccc(S(=O)(=O)N2[C@@H](c3ccccc3)C(C(=O)O)=C[C@H]2C(C)(C)C)cc1 | -0.576 (inactive) | -0.0318 | 0.386 (inactive) | 0.0156 (inactive) | 0.136 (inactive) | 0.61 (inactive) | -0.222 | 0.384 (inactive) | -0.539 (inactive) | -0.36 |
| CN1C(=O)C2CC=C(C3=CCO[C@@H]3[C@H]3CCCN3S(=O)(=O)c3ccccc3[N+](=O)[O-])CC2C1=O (stereo not given in full) | -0.62 (inactive) | -0.191 | 5.38 (inactive) | 0.672 (inactive) | -0.604 (inactive) | -0.0627 (inactive) | -0.307 | 0.278 (inactive) | 1.22 (inactive) | 0.32 |
| C=CCNC(=O)[C@@H]1[C@H]2C(=O)O[C@H](c3ccccc3)[C@H](c3ccccc3)N2[C@H](c2ccc(O)cc2)[C@@]12C(=O)Nc1ccc(C#CC3=CCCCC3)cc12 | -0.396 (inactive) | 1.56 | 1.71 (inactive) | 0.959 (inactive) | -0.587 (inactive) | 1.08 (inactive) | -0.424 | 1.51 (inactive) | 0.391 (inactive) | 0.578 |
| COC(=O)C1=CC(c2ccc(CO)cc2)=CC(C2CC2)N(Cc2cc3c(cc2Br)OCO3)C=C1C(=O)OC (stereo not given) | -0.938 (inactive) | 0.3 | 10.6 (active) | 0.856 (inactive) | 0.954 (inactive) | 0.572 (inactive) | -0.625 | -0.853 (inactive) | -0.385 (inactive) | 0.857 |
| C#CCN(C(=O)OC(C)(C)C)[C@H](CO)c1ccccc1 | -1.15 (inactive) | -0.0536 | 1.57 (inactive) | -0.0352 (inactive) | -0.195 (inactive) | 0.133 (inactive) | 0.137 | 0.441 (inactive) | 0.469 (inactive) | 0.745 |
| C=CCOC(=O)[C@H]1[C@@H]2C(=O)O[C@@H](c3ccccc3)[C@@H](c3ccccc3)N2[C@@H](c2ccc(OCCOC(=O)[C@@H]3C[C@@H]4C(=O)N[C@@H](Cc5ccccc5)C(=O)N4[C@@H]3c3ccc(O)cc3)cc2)[C@]12C(=O)Nc1ccc(I)cc12 | -0.402 (inactive) | 0.861 | 4.04 (inactive) | 2.18 (inactive) | 2.04 (inactive) | 1.38 (inactive) | -0.674 | 0.972 (inactive) | -1.15 (inactive) | 0.885 |
| C[C@]12C(=O)N(CCO)[C@@H]3C(=O)N(c4ccc(Cl)cc4)CC=CC31O[C@@H]1/C=C\CCCOC(=O)C12 (stereo not given in full) | -0.295 (inactive) | 0.161 | 0.505 (inactive) | 0.176 (inactive) | 0.228 (inactive) | 0.359 (inactive) | -0.362 | 1.96 (inactive) | -0.22 (inactive) | 2.65 |
| NCCCCCCNC(=O)[C@@H]1C[C@@H]2C(=O)NCC(=O)N2[C@@H]1c1cccc(OCCO)c1 | 0.884 (inactive) | 0.0892 | 1.68 (inactive) | 0.774 (inactive) | -0.523 (inactive) | 0.0308 (inactive) | 1.51 | 1.29 (inactive) | 0.934 (inactive) | 1.65 |
| CC(C)c1ccc(NN2C(C(O)C3=C[C@H]4C[C@@H](C3)C4(C)C)C=CC3C(=O)N(c4ccccc4)C(=O)C32)cc1 (stereo not given in full) | -0.736 (inactive) | 0.587 | 1.8 (inactive) | 1.13 (inactive) | 0.0675 (inactive) | 1.37 (inactive) | -0.578 | -0.843 (inactive) | -3.08 (inactive) | -1.62 |
| O=C1N(Cc2ccccc2)Cc2ccccc2C[C@@]12COC(c1ccc(OCCCO)cc1)=N2 | -0.595 (inactive) | 0.179 | 20.3 (active) | 4.93 (inactive) | 3.72 (inactive) | 1.48 (inactive) | -0.087 | -5.75 (inactive) | -0.977 (inactive) | -1.8 |
| C=CCC(OC(C)=O)[C@@H]1[C@@H](N(Cc2cccc3ccccc23)C(=O)c2ccc(C)cc2)c2cc(OCCCO)ccc2N1C(=O)Cc1ccc2ccccc2c1 (stereo not given in full) | 2.62 (inactive) | 0.167 | 0.483 (inactive) | -0.407 (inactive) | -0.419 (inactive) | -1.2 (inactive) | 2.14 | -2.56 (inactive) | 1.08 (inactive) | 2.41 |
